Compound activity from PubChem.
HT1080-NT tox: qHTS for induction of synthetic lethality in tumor cells producing 2HG: qHTS for the HT-1080-NT fibrosarcoma cell line; HT-1080-NT fibrosarcoma viability, CellTiter-Glo ATP luminescence, 48 h; Potency, µM (highest dose often 46.1 µM), for inactives: top-dose activity, negative = less viability, usual class: cytotoxic; 360,000 tested, 1.6% active; AID 686970, 2013;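 note: NT is the 2HG producing partner of a matched IDH1 knockdown line; potency is the fitted concentration of half-maximal effect; 0% = DMSO-treated cells and -100% = media-only wells without cells; nearly all actives have a fitted effect of over 55% in size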
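Toxicity toward the 2HG-producing NT line was scored as %Activity, normalised to DMSO and no-cell wells, from CellTiter-Glo luminescence after 48 hours' treatment.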
TDP1 cell CPT: qHTS for Inhibitors of human tyrosyl-DNA phosphodiesterase 1 (TDP1): qHTS in cells in presence of CPT; chicken DT40 Tdp1-/-;hTDP1 cells + 20 nM CPT, ATP luminescence, 48 h; Potency, µM (titrated, usually from 46.2 µM), inactives show at the highest dose activity change, negative = growth inhibition, most hits filed as inhibitors; 420,000 tested, 12% active; note: potency is the fitted concentration of half-maximal effect; nearly all actives have a fitted effect of over 55% in size
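Cell growth measured by CellTiter-Glo luminescence after a minimum 48 h, 37 C compound exposure with 20 nM CPT in Tdp1-knockout DT40 cells stably expressing hTDP1, seeded 400/well; qHTS titration format.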
TDP1 cell noCPT: qHTS for Inhibitors of human tyrosyl-DNA phosphodiesterase 1 (TDP1): qHTS in cells in absence of CPT; DT40 Tdp1-/- hTDP1 cells, no CPT, ATP luminescence, 48 h; Potency, µM (top dose mostly 46.2 µM), for the others: top-dose activity change, negative = growth inhibition, hits mostly inhibitors; 420,000 tested, 15% active; note: potency is the fitted concentration of half-maximal effect; nearly all actives have a fitted effect of over 55% in size
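Chicken DT40 Tdp1-/- cells complemented with human TDP1, screened without camptothecin (DMSO vehicle only), 400 cells/well. Compounds pin-transferred, cells incubated at 37 °C for at least 48 hr. Growth read as ATP-dependent luminescence (CellTiter-Glo, 30 min at RT).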
IL1B secr inh: qHTS for Inhibitors of Inflammasome Signaling: IL-1-beta AlphaLISA Primary Screen; THP-1 LPS/ATP IL-1B secretion, AlphaLISA, 16 h; stronger effect = lower value; activity change, % at 57.5 µM; 360,000 tested, 4.7% active; in the data active = activity change below about -50%; inconclusive = mostly about -30% to -49%
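THP-1 cells pretreated 1 hr with compounds (up to 57.5 uM final), then stimulated with LPS (250 ng/mL final) plus ATP (1.25 mM final); secreted IL-1B measured by AlphaLISA after 16 hr, decreased signal indicating inhibition.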
HT1080 IDH1KD tx: qHTS for induction of synthetic lethality in tumor cells producing 2HG: qHTS for the HT-1080-IDH1KD cell line; HT-1080 IDH1 knockdown viability, ATP luminescence, 48 h; Potency, µM (highest dose often 46.1 µM), for inactives: at the highest dose activity, negative = toxicity, actives largely listed as cytotoxic; 360,000 tested, 2% active; AID 686971, 2013;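 note: potency is the fitted concentration of half-maximal effect; 0% = DMSO wells and -100% = cell-free medium wells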
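Assay cells: HT-1080 with IDH1 knockdown, 750 per well, RPMI/5% FBS. Exposure: 48 h at 37 °C following 2 h pre-incubation. Read: CellTiter-Glo luminescence; fitted concentration-response, curve class assigned.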
12-LOX inh: Primary qHTS assay for inhibitors of human arachidonate 12S-lipoxygenase (ALOX12): Round 2; Potency, µM (titrated, usually from 108 µM), without a hit: at the highest dose activity change, negative = inhibition, most hits filed as inhibitors; 580,000 tested, 1.1% active; Polyunsaturated fatty acid lipoxygenase ALOX12 (Homo sapiens), P18054; purified 12hLO, xylenol orange hydroperoxide absorbance; note: potency is the fitted concentration of half-maximal effect
Target sequence (P18054 whole entry, looked up): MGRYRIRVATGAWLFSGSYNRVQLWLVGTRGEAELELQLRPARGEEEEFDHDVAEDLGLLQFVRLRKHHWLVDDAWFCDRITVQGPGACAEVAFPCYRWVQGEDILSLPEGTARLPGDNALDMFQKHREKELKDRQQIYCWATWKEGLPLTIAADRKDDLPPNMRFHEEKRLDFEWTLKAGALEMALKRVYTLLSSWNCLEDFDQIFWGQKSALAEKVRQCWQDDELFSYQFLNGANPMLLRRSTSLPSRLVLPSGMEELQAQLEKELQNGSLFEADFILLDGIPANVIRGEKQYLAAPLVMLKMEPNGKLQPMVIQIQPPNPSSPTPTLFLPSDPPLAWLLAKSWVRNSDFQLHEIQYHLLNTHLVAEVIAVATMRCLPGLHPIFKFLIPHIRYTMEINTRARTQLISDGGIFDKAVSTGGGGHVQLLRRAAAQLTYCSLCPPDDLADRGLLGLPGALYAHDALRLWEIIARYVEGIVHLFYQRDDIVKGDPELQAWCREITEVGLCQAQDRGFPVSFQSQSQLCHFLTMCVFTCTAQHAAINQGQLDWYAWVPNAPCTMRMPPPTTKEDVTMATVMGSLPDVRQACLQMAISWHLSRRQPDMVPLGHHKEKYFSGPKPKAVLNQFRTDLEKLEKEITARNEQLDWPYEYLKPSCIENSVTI
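Purified human 12hLO (150 nM final) in 25 mM Hepes, 0.01% Triton X-100, pH 7.0 was preincubated 15 min at room temperature with compound. Then 40 uM arachidonic acid was added, 30 min. Hydroperoxide was read by Fe-XO absorbance ratio 573/405 nm.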
* marks the source's active call; other numbers are inactive results; ? = inconclusive; · = not tested or not shown; [ ] = remark or other dose. The entries come from a sample that favours hits as a whole. Unless noted, calls come from the whole dose curve; as a rule, active = well fitted curve in the direction sought with a large enough effect; inconclusive = small, poorly fitted or top-dose-only effect, or another doubt; inactive = no such curve, though single readings can be large; an effect the other way counts as inactive or inconclusive. Unless noted, % is set by controls: 0 for no effect and ±100 for the full control effect.

SMILES	HT1080-NT tox	TDP1 cell CPT	TDP1 cell noCPT	IL1B secr inh	HT1080 IDH1KD tx	12-LOX inh
COc1ccc(Cl)cc1NC(=O)CN(C)CC(=O)Nc1ccc(Br)cc1	?	?	?	-89*	?	57%
CCCCN(CCCNC(=O)c1cc(Nc2ccc(OC)c(OC)c2)nc2ccccc12)Cc1ccccc1	·	16µM*	21µM*	·	·	?
CCOC(=O)c1c(CSC(=N)N)n(-c2ccccc2)c2cc(Br)c(OC(C)=O)cc12	?	?	18µM*	·	?	?
COc1cccc(CNC(=O)c2ccc(-c3nc(CS(=O)c4ccccc4)c(C)o3)cc2)c1 (stereo not given)	·	?	16µM*	·	·	-24%
Cc1nn(-c2ccccc2)c(C)c1Cc1ccc(O)cc1	-2%	?	?	-6	-3%	·
Cc1n(CC(O)COC2CCCCC2)c2ccccc2[n+]1C (stereo not given)	10%	?	13µM*	11	1%	236%
COc1ccc(N2CC(c3noc(-c4cccc(OC)c4)n3)CC2=O)cc1 (stereo not given)	·	·	·	·	·	-8%
O=C(C1CCN(c2nc(-c3cccs3)nc3ccccc23)CC1)N1CCCCCC1	·	·	·	·	·	8%
Cc1nc2cc(NC(=O)c3cccc(Cl)c3Cl)ccc2o1	·	·	·	·	·	-5%
CCCCCCCCS(=O)(=O)CCSC(=N)N	·	·	·	·	·	-27%
Cc1nn2c(c1-c1ccccc1-c1ccccc1)N(Cc1ccccc1)CCC2	·	·	·	·	·	6%[176 µM]
COc1ccc(C2=Nn3c(nnc3-c3ccccc3OC)SC2)cc1OC	0.46µM*	0.0052µM*	0.0058µM*	1	?	-22%
COc1ccc(CCNC(=O)CSc2nnc(Cc3cccn3C)n2C)cc1OC	15%	-15%	-9%	2	17%	-13%
CCCCc1c(-c2cccc(F)c2)ncn1CCc1ccccc1OC	?	21µM*	21µM*	-74*	?	?
Cc1[nH]nc(N)c1-c1ccccc1	-6%	-5%	-9%	?	-2%	13%
CCc1nc2c(OCc3ccc(C(F)(F)F)cc3)cccn2c1N(C)C(=O)c1ccc(OC)cc1	?	10µM*	13µM*	-81*	?	-24%
COc1ccc2nc(NC(=O)C3CCCN(S(=O)(=O)c4cccc5nsnc45)C3)sc2c1 (stereo not given)	-12%	?	16µM*	?	-10%	24%
Cc1[nH]nc(N)c1N=Nc1ccc(Br)cc1	·	·	·	·	·	-22%
COCCCNC(=O)C1CCN(c2nnc(-n3cccc3CNc3ccc(C)cc3)s2)CC1	·	-9%	-8%	·	·	-16%
C=CC[C@H](CC(=O)N(CCO)Cc1ccccc1)C(=O)N[C@@H](C)COC(=O)[C@@H](CC=C)Cc1ccc(F)cc1	-2%	16µM*	?	-20	-8%	11%
C[C@H]1CN([C@@H](C)CO)S(=O)(=O)c2ccc(Br)cc2O[C@H]1CN(C)C(=O)c1ccccc1F	·	·	·	·	·	-5%
O=C(N/N=C/c1cccnc1)c1cccc(Br)c1	17%	-12%	0%	7	18%	0%
COc1ccc(N2CCN(c3oc(COc4ccccc4)nc3C#N)CC2)cc1	7%	?	?	-17	0%	-3%
CC(C)(C)NC(=O)C(c1cccc2ccccc12)n1c(=O)c(-c2ccccc2)nc2ccccc21 (stereo not given)	-20%	21µM*	0.13µM*	17	-1%	-5%
Cc1ccc(/C=C/c2onc(C)c2S(=O)(=O)N2CCC(C(=O)N3CCC(N(C)C(C)C)CC3)CC2)cc1	·	5.2µM*	6.5µM*	·	·	?
SMILES	HT1080-NT tox	TDP1 cell CPT	TDP1 cell noCPT	IL1B secr inh	HT1080 IDH1KD tx	12-LOX inh
CCCn1nnnc1NC(=O)c1ccc2ccccc2c1	-21%	?	18µM*	49	-30%	-13%
Cc1cc(C(=O)N2CCC(N3C[C@H](O)C[C@H]3C(=O)NC3CCCCC3)CC2)nn1C	·	·	·	·	·	30%
CC(C)N1C(=O)C(CC(=O)NCC2CCN(Cc3ccccc3F)CC2)=C2CCCCC21 (stereo not given)	·	·	·	·	·	10%
Cc1cnc2c(c1SCC(=O)NCc1ccc(F)cc1)c(=O)n(C)c(=O)n2C	·	-4%	-26%	·	·	?
Cc1ccccc1CN(C)C(=O)CN1CCCC1c1ccc2c(c1)OCCCO2 (stereo not given)	·	·	·	·	·	-1%
O=C(c1ccc(-c2ccc(Cl)cc2)o1)N1CCN(c2ccc([N+](=O)[O-])cc2Cl)CC1	?	5.2µM*	2.6µM*	0	?	-6%
CC(C)(C)OC(=O)N1CCC(c2c(C(=O)NCc3ccccc3)cnn2-c2cccc(F)c2)CC1	·	?	18µM*	·	·	-24%
O=C(C1COc2ccccc2O1)N1CCN(c2nc3c(F)cccc3s2)CC1 (stereo not given)	·	?	23µM*	·	·	?
CCc1ccc(OC2(C)CCN(Cc3ccc(SC)cc3)C2)cc1 (stereo not given)	?	?	?	-7	?	-13%
COc1ccc(-c2cc3cc(OC)c(OC)cc3cn2)cc1	-20%	?	?	-12	?	?
Cn1c(=O)[nH]c(=O)c2[nH]c(N(Cc3ccccc3)Cc3ccccc3)nc21	?	?	15µM*	-14	?	0%
CCCCCCCCNS(=O)(=O)CCNCc1ccccc1OC	-2%	?	21µM*	-62*	-2%	?
CC(C)c1ccc(-c2nnn(Cc3cc(=O)n4ccsc4n3)n2)cc1	·	·	·	·	·	-19%
CC1=CCC2C(C)(CC[C@H](O)C2(C)C)C1COc1ccc2ccc(=O)oc2c1 (stereo not given in full)	·	·	·	·	·	7%
COc1ccccc1-c1c(C)nn2c(N3CCOCC3)cc(C)nc12	2%	-1%	19%	30	-3%	0%
CC1=C(C(N)=O)C(c2ccc(Cl)cc2)n2nc(-c3cccc(C)c3)nc2N1 (stereo not given)	·	·	·	·	·	-7%
Cn1ncc2c(SCc3nc4ccccc4n3C(F)F)ncnc21	·	·	·	·	·	-9%
CSc1ccc(C(=O)C2CCCN(Cc3ccc(N4CCNC4=O)cc3)C2)cc1 (stereo not given)	-3%	6%	?	-97*	-29%	2%
Cc1ccc(C)c(S(=O)(=O)N2CCCCC2CCNC(=O)C(=O)NC2CC2)c1 (stereo not given)	-11%	-21%	?	16	-18%	-2%
Cc1nc(SCC(=O)N(C)Cc2ccco2)c2c(C)c(C)sc2n1	-21%	16µM*	?	-5	?	0%
